# Laboratory results published in paper PMC5540273 (PLoS ONE, 2017).
# How the values were obtained:
# Conditions in all cases: concentration: 1 μM, replicates: in singlicate; n = 1
# TAOK1 = test system: TAOK1
# TAOK2 = test system: TAOK2
# TAOK3 = test system: TAOK3
# TBK1 = test system: TBK1
# TEC = test system: TEC
# TESK1 = test system: TESK1
# TGFBR1 = test system: TGFBR1
# TGFBR2 = test system: TGFBR2
# TIE1 = test system: TIE1
# TIE2 = test system: T1, TIE2
# T1 construct: gene TEK
# 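Also: KINOMEscan kinase panel screen.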
Structure (SMILES),%Inh (TAOK1) [%],%Inh (TAOK2) [%],%Inh (TAOK3) [%],%Inh (TBK1) [%],%Inh (TEC) [%],%Inh (TESK1) [%],%Inh (TGFBR1) [%],%Inh (TGFBR2) [%],%Inh (TIE1) [%],%Inh (TIE2) [%]
COc1ccc(Nc2nccc(NCCNC(=O)Nc3cc(C)ccc3C)n2)cc1 [GSK1379899],0,0,1,0,16,7,0,0,0,0
CNC(=O)c1ccc(C)c(-n2c(C)cc(OCc3ccc(F)cc3F)c(Br)c2=O)c1,0,0,0,0,1,13,0,0,1,0
Cc1c(Cn2c3ccccc3n3c(=O)cc(N4CCOCC4)nc23)cccc1C(F)(F)F [GSK2306394],0,0,0,13,1,0,0,10,6,0
COc1ccc(-c2coc3ccc(-c4nnc(C)o4)cc23)cc1,0,0,0,30,0,8,3,43,0,40
Nc1ncnc2occ(-c3ccc4c(c3)CCN4C(=O)Cc3cc(F)ccc3F)c12 [GSK2645446],0,6,0,10,0,0,0,0,45,0
